# Of roughly 7,900 targets only a part is listed; those with a hit were picked by preference. About 0.6% of all pairs of compound and target were hits. A number with no mark means an inactive call.
# Legend:
# Assay in all cases: log2 fold change, soluble protein after heating vs DMSO (PISA); higher = thermal stabilisation; K562 cells, 10 uM, 30 min; active = over 0.2 and 3.5 SD of the protein, either way, in both replicates (recomputed)
# erlotinib = compound: C#Cc1cccc(Nc2ncnc3cc(OCCOC)c(OCCOC)cc23)c1 [erlotinib]
# Procedure, shortened: (§1)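 Quantification of soluble protein used TMTpro 16plex LC-MS/MS, with channel sums equalised. Samples were the supernatant after 21,000xg for 90 min of pooled aliquots from K562 cells (2×10^6 cells/mL) treated with 10 μM compound for 30 min, heated for 3 min over 48°C-58°C, and extracted in PBS with 0.5% NP-40 at 4°C. Values, from duplicates, describe thermal stability against control samples on a log2 fold-change scale.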
# [1] = compound: C/C(=N\NC(=O)C1=CC(=CC=C1)S(=O)(=O)N2CCOCC2)/C3=C(C=CC(=C3)Cl)O
# Procedure, shortened: as §1
# [2] = compound: C1=CC(=C(C=C1Cl)C2=NC3=NC=CN=C3C(=N2)NC4=CC=NC=C4)F
# Procedure, shortened: as §1
# [3] = compound: C1=CC(=CC=C1C2=NC3=C(N2)C=C(C=C3)C(=O)N)OC4=CC=C(C=C4)Cl
# Procedure, shortened: as §1
# [4] = compound: C1=CC2=C(C=CC(=C2)/C=C\3/C(=O)NC(=NCC4=CC=CS4)S3)N=C1
# Procedure, shortened: as §1
# [5] = compound: C1=CC2=NC=CN=C2C=C1/C=C/3\C(=O)NC(=O)S3
# Procedure, shortened: as §1
# [6] = compound: C1=CC=C(C=C1)C2=NC(=C(N2)C3=CC=NC=C3)C4=CC(=C(C=C4)Cl)O
# Procedure, shortened: as §1
# [7] = compound: C1=CC=C2C(=C1)C3=NNC4=CC=CC(=C43)C2=O
# Procedure, shortened: as §1
# [8] = compound: C1CCN(C1)C(=O)NC2=CC=CC(=C2)NC3=NC=C(C(=N3)NCCC4=CN=CN4)Br
# Procedure, shortened: as §1
# [9] = compound: C1CN(CCC1(CC2=CC=C(C=C2)Cl)N)C3=NC=NC4=C3C=CN4
# Procedure, shortened: as §1
# IRAK-1-4 Inhibitor I = compound: C1COCCN1CCN2C3=CC=CC=C3N=C2NC(=O)C4=CC(=CC=C4)[N+](=O)[O-] [IRAK-1-4 Inhibitor I]
# Procedure, shortened: as §1
# ibrutinib = compound: C=CC(=O)N1CCC[C@@H](n2nc(-c3ccc(Oc4ccccc4)cc3)c3c(N)ncnc32)C1 [ibrutinib]
# Procedure, shortened: as §1
# [10] = compound: CC(=O)c1cnc2ccc(-c3cc(Cl)c(O)c(Cl)c3)nc2c1N[C@H]1CC[C@H](CN(C)C)CC1
# Procedure, shortened: as §1
# ralimetinib = compound: CC(C)(C)Cn1c(N)nc2ccc(-c3[nH]c(C(C)(C)C)nc3-c3ccc(F)cc3)nc21 [ralimetinib]
# Procedure, shortened: as §1
# [11] = compound: CC(C)(O)CC(=O)NCCn1ccc2ncnc(Nc3ccc(Oc4cccc(C(F)(F)F)c4)c(Cl)c3)c21
# Procedure, shortened: as §1
# [12] = compound: CC(C)C1=C2N=C(C=C(N2N=C1)NCC3=CC=CC=C3)NCCCCCCN
# Procedure, shortened: as §1
# [13] = compound: CC(C)C[C@@H](C=O)NC(=O)[C@H](CC(C)C)NC(=O)[C@H](CC(C)C)NC(=O)OCc1ccccc1
# Procedure, shortened: as §1
# pinometostat = compound: CC(C)N(C[C@H]1O[C@@H](n2cnc3c(N)ncnc32)[C@H](O)[C@@H]1O)[C@H]1C[C@@H](CCc2nc3cc(C(C)(C)C)ccc3[nH]2)C1 [pinometostat]
# Procedure, shortened: as §1
# [14] = compound: CC1=C(C(CC(=O)N1)C2=CC=C(C=C2)C(F)(F)F)C(=O)NC3=C(C=C4C(=C3)C=NN4)F
# Procedure, shortened: as §1
# [15] = compound: CC1=C(C2=C(C=C1)C(=O)C3=CC=CC=C3N2CCCN)C
# Procedure, shortened: as §1
# UniProt Q8IVT5, sequence (Q8IVT5 whole entry, looked up): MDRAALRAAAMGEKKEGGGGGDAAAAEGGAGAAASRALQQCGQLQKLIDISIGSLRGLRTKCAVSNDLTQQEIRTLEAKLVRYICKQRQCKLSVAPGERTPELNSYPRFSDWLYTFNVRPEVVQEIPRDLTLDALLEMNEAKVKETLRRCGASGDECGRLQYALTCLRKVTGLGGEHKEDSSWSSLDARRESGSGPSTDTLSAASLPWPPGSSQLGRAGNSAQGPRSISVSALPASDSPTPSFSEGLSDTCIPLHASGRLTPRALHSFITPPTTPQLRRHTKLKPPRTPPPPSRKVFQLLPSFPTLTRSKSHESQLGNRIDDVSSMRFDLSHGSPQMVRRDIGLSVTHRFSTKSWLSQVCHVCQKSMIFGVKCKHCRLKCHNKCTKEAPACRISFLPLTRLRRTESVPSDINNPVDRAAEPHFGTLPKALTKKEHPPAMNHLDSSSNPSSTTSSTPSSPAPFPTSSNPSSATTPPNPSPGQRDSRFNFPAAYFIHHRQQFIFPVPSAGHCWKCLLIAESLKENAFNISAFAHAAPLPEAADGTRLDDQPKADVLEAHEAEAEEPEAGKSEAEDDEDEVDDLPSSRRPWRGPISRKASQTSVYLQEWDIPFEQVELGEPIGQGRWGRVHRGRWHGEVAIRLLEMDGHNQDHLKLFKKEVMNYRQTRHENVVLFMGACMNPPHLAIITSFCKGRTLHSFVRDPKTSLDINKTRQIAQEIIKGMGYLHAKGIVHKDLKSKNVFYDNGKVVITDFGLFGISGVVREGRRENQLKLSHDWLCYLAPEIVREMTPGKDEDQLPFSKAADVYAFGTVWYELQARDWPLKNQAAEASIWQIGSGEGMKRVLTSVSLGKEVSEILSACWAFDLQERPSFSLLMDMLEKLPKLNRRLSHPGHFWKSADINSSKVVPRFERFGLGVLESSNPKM
# UniProt P49441, sequence (P49441 whole entry, looked up): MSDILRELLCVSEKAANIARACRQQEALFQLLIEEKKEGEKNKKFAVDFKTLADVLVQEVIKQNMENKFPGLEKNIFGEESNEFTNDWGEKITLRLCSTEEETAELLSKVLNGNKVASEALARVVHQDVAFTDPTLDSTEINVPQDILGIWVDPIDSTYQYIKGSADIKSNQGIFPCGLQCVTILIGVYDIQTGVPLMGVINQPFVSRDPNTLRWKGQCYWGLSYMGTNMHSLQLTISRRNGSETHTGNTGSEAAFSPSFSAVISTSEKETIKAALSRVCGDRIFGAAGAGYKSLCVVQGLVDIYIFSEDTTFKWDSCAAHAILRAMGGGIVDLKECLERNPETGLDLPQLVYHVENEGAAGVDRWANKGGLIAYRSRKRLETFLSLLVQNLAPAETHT
# UniProt Q6UB28, sequence (Q6UB28 whole entry, looked up): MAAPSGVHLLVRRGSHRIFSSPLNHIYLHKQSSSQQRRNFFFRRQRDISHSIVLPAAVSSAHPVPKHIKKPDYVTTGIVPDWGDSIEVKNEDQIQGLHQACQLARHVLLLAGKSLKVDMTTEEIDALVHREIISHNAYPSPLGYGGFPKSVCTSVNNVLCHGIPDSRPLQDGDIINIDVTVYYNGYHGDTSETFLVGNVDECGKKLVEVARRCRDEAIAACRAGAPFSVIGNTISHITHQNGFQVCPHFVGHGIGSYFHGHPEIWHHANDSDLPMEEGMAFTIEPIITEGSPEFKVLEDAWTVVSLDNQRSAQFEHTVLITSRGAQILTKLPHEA
# UniProt Q96GA3, sequence (Q96GA3 whole entry, looked up): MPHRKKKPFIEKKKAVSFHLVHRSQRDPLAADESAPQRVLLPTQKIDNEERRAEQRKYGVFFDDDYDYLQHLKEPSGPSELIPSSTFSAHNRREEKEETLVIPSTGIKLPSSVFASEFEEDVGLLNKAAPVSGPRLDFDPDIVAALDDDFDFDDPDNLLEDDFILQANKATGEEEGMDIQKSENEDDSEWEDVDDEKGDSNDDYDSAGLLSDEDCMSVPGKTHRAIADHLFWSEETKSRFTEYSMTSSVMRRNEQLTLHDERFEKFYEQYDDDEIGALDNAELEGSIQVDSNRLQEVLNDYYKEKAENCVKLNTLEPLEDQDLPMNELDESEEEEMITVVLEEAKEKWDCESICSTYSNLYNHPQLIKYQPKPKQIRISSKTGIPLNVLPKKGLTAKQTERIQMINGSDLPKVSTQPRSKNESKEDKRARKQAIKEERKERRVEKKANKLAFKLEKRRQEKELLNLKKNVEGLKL
# UniProt P23276, sequence (P23276 whole entry, looked up): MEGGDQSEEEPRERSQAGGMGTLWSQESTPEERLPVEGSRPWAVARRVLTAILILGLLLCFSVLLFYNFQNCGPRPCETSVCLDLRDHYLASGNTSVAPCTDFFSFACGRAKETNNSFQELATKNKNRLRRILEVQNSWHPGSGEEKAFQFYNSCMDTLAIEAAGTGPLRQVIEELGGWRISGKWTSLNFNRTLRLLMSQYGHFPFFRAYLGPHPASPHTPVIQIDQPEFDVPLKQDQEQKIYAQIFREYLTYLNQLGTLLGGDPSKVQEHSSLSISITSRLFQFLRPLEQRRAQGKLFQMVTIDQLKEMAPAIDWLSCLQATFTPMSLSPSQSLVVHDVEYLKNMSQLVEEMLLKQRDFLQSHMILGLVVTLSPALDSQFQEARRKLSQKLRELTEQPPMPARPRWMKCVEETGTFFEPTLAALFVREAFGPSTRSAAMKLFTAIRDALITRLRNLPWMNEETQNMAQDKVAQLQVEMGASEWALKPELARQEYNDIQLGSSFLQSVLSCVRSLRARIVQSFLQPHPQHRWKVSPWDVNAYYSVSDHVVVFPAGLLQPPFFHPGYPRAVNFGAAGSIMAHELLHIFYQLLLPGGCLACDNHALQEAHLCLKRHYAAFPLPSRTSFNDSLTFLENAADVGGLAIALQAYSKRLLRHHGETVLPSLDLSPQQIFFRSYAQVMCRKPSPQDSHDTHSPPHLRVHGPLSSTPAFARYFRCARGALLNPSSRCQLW
# UniProt P43362, sequence (P43362 whole entry, looked up): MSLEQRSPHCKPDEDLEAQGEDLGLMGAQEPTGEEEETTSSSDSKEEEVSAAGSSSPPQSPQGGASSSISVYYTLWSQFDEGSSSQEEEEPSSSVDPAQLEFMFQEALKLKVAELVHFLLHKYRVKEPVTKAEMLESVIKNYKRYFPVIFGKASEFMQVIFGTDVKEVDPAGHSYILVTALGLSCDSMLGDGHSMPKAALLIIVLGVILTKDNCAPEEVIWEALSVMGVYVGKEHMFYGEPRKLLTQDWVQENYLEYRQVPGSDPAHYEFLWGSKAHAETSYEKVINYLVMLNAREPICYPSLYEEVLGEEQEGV
# UniProt Q99661, sequence (Q99661 whole entry, looked up): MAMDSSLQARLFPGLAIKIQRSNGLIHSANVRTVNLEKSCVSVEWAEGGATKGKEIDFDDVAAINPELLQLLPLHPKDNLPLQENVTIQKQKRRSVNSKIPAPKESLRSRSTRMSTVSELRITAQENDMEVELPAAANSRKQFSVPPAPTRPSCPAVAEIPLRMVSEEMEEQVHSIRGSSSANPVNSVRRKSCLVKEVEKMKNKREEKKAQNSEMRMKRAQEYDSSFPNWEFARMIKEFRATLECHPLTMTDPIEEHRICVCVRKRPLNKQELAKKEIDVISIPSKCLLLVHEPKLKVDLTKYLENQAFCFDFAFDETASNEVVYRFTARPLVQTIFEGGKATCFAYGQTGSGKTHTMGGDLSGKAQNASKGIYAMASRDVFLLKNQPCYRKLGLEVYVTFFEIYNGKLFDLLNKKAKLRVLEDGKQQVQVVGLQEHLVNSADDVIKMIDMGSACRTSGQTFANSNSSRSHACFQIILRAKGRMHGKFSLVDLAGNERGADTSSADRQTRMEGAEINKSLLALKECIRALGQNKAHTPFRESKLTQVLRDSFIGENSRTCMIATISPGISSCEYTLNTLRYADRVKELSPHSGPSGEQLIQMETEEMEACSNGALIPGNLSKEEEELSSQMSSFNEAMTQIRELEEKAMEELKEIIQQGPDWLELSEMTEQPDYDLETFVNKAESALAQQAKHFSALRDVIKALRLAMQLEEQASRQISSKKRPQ
# UniProt P07948, sequence (P07948 whole entry, looked up): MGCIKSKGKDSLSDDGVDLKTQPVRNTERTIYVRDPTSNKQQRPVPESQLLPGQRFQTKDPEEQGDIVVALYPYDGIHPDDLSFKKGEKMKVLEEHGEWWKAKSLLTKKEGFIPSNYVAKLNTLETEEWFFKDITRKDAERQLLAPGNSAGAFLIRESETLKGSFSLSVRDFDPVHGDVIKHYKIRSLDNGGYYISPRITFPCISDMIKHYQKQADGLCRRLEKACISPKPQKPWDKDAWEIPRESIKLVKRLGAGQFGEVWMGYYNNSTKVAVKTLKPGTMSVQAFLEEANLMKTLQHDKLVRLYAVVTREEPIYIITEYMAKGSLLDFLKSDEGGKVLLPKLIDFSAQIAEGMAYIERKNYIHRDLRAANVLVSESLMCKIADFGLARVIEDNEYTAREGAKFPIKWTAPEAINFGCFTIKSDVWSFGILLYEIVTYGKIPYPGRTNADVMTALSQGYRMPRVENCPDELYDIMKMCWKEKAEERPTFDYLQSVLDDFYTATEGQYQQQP
Target,log2 fold change (erlotinib),log2 fold change [1],log2 fold change [2],log2 fold change [3],log2 fold change [4],log2 fold change [5],log2 fold change [6],log2 fold change [7],log2 fold change [8],log2 fold change [9],log2 fold change (IRAK-1-4 Inhibitor I),log2 fold change (ibrutinib),log2 fold change [10],log2 fold change (ralimetinib),log2 fold change [11],log2 fold change [12],log2 fold change [13],log2 fold change (pinometostat),log2 fold change [14],log2 fold change [15]
KNTC1 (UniProt P50748),0.102,0.068,0.029,-0.039,0.019,0.034,-0.065,-0.012,0.001,-0.004,-0.084,-0.028,0.058,-0.007,0.012,-0.157,0.039,0.095,-0.02,-0.008
INPP1 (UniProt P49441),0.014,0.006,0.073,0.059,0.042,-0.01,0.005,0.044,0.01,-0.101,-0.001,0.023,-0.003,-0.108,-0.039,0.016,-0.007,-0.054,-0.072,-0.03
IPO13 (UniProt O94829),-0.045,-0.018,0.05,-0.037,0.025,0.021,-0.059,-0.033,0.013,-0.062,-0.005,-0.1,0.066,0.103,-0.226,-0.281 (active),0.002,0.015,-0.026,-0.04
MED12 isoform 2 (UniProt Q93074),0.022,0.04,-0.031,0.188,0.101,0.121,0.012,-0.361,0.193,-0.11,-0.057,-0.098,-0.747 (active),-0.05,-0.024,-0.291,-0.005,0.251,-0.053,-0.04
KPNA6 (UniProt O60684),0.077,0.108,-0.068,-0.075,0.013,0.059,0.015,-0.119,0.017,-0.07,-0.046,-0.032,-0.04,0.077,-0.047,-0.239,0.087,0.087,0.04,-0.15
MIA2 (UniProt Q96PC5),0.01,0.044,0.04,-0.044,-0.033,0.035,0.021,-0.092,0.003,0.041,-0.036,0.008,-0.059,-0.003,0.03,-0.155,0.035,0.043,0.077,0.032
METAP1D (UniProt Q6UB28),-0.061,-0.307,-0.02,0.025,-0.004,-0.014,0.005,-0.002,-0.018,0.033,-0.122,0.017,0.084,0.01,-0.032,0.094,0.044,-0.003,0.073,-0.024
LARP4B (UniProt Q92615),-0.016,0.032,-0.042,0.017,-0.057,-0.03,0.063,-0.06,-0.013,-0.042,-0.122,0.007,-0.048,0.135,0.018,-0.213,0.002,0.143,0,0.034
MAGEA9 (UniProt P43362),0.05,0.032,0.001,0.076,-0.07,0.074,-0.021,-0.058,-0.191,0.018,0.008,-0.094,0.101,0,0.031,-0.256,0.087,0.009,0.057,-0.49 (active)
LIMA1 isoform 4 (UniProt Q9UHB6),-0.015,-0.062,-0.039,0.069,0.038,-0.015,0.022,0.054,0,-0.039,-0.031,0.033,-0.267 (active),0.011,0.114,0.206,-0.03,0.006,0.079,0.049
KEL (UniProt P23276),0.011,0.042,0.008,0.13,-0.005,0.147,-0.029,-0.067,-0.013,-0.001,-0.001,0.052,-0.028,-0.011,0.054,0.025,-0.102,-0.02,-0.006,0.041
LYN (UniProt P07948),-0.073,0.044,-0.171,0.007,0.005,-0.028,-0.014,-0.253,0.035,-0.015,-0.016,0.4 (active),-0.456 (active),0.045,0.018,-0.03,0.24,0.065,0.008,0.078
KSR1 (UniProt Q8IVT5),0.082,0.004,0.044,-0.044,0.162,0.058,0.185,-0.106,-0.088,0.058,-0.07,-0.084,-0.807 (active),0.065,-0.231,-0.085,0.085,0.035,0.011,0.044
KIF2C (UniProt Q99661),0.036,0.09,0.036,0.021,0.01,-0.004,0.043,0.019,-0.031,-0.103,-0.111,-0.033,-0.058,0.028,-0.069,-0.065,0.035,0.031,-0.008,0.028
KIF13A (UniProt Q9H1H9),0.065,-0.026,-0.031,0.017,0.056,-0.009,-0.027,-0.055,-0.043,0.072,0.045,0.042,0.047,-0.015,0.025,-0.069,0.035,-0.008,-0.01,-0.044
LTV1 (UniProt Q96GA3),-0.079,-0.073,-0.275,0.041,-0.037,0.013,-0.055,0.046,0.143,-0.284,-0.101,-0.009,0.224,0.134,0.001,-0.233,0.104,0.249,-0.005,-0.726 (active)

# Source: the supplement of paper PMC10849652
